For 65 compounds, outcome results are on record in PubChem BioAssay (NCATS).

Records with an inconclusive call do not appear. Active and inactive are the calls of the source. Unless noted, calls follow the shape of the dose curve; as a rule, active = well fitted curve in either direction with a large enough effect (not every such curve was filed as active); inconclusive = small, poorly fitted or top-dose-only effect, or another doubt; inactive = flat fitted curve, though single readings scatter.

In test [1] the target is Mitogen-activated protein kinase 10 (Mus musculus) (UniProt Q61831). In words: JNK3 AlphaScreen Assay (AID 530).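 Also: kinase came from lysate of stimulated human HepG2 cells; signal reports phosphorylation of biotinylated GST-cJun 1-79 at Ser73 with 10 µM ATP; series mostly up to about 57 µM.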 An outline of the steps:
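Phosphorylation of biotinylated GST-cJun(1-79) at Ser73 is measured by AlphaScreen proximity luminescence. Enzyme is JNK3 in HepG2 lysates activated with interleukin-1beta and tumor necrosis factor alpha; ATP is 10 uM final.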
A general note: Bead proximity is the source of the signal in Alpha formats.

For test [2], the target named is 3',5'-cyclic-AMP phosphodiesterase 4B (Homo sapiens) (UniProt Q07343). In words: qHTS Assay for Inhibitors of PDE-IV (AID 607; active = well fitted activation curve with a large enough effect in the main read-out, with a control signal flat, not every such curve was filed as active). The procedure, abridged:
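HEK293 ACTOne cells with CNG channel (1000/well), endogenous PDE4; membrane potential dye, compounds up to 22.9 uM final. Fluorescence Ex 535/Em 590; RO 20-1724 (100 uM final) as reference.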

Sequence of 3',5'-cyclic-AMP phosphodiesterase 4B (Homo sapiens) (Q07343 whole entry, looked up): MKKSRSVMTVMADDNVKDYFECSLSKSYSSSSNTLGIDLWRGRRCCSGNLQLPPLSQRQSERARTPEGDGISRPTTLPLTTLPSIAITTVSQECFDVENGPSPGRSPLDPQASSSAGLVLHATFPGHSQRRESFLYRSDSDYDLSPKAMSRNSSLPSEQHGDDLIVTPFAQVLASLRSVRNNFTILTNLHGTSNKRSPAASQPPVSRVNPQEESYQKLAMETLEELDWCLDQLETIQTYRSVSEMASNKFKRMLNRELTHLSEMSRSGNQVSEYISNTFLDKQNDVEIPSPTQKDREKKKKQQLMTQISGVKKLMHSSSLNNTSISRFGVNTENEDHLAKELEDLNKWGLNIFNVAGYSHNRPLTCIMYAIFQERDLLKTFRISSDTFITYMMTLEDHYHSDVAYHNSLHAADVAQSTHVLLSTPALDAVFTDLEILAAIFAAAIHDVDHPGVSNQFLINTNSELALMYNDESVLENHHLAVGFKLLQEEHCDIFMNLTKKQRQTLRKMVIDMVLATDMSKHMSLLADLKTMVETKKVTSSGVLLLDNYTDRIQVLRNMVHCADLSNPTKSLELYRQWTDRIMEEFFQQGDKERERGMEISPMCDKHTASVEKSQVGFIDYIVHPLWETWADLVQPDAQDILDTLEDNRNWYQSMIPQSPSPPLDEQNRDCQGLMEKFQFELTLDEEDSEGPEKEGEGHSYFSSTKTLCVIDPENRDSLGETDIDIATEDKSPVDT

Take `COCCNC(=O)C1(C)C=CCN1C(C)=O` (stereo not given): the call in test [1] was inactive.

As for `COC(=O)[C@H]1C[C@@H]1[C@H](NC(C)=O)c1ccccc1`, the outcome in test [1] was inactive.

`COC(=O)[C@@]1(Cc2ccccc2)[C@H]2c3cc(C(=O)N(C)C)n(Cc4cc(C)n(C)n4)c3C[C@H]2CN1C(=O)c1ccccc1`: the compound was called inactive in test [1].

As to `COC(=O)[C@@]1(Cc2ccccc2)[C@H]2c3cc(C(=O)N(C)C)n(CCF)c3C[C@H]2CN1C(=O)c1ccccc1`, the call in test [1] was inactive.

For the compound `C[C@@H](C(=O)Nc1ccc2ccccc2c1)[C@@H]1C[C@@]1(C)[C@@H](NS(=O)(=O)c1ccccc1)c1ccccc1`, the result in test [1] was inactive.

For `CCCC[C@H]1C[C@@H]1[C@@H]1N(C(C)=O)[C@H](c2cccc(OC)c2)CC12CC2`, the call in test [1] was inactive.

Turning to `COC(=O)[C@@]1(Cc2ccc(OC)cc2)[C@H]2c3cc(C(=O)N4CCCC4)n(CCc4c[nH]c5ccccc45)c3C[C@H]2CN1C(=O)c1ccccc1`, the compound was called inactive in test [1].

Regarding `CC1(C(=O)NCc2ccccn2)C=CCN1C(=O)c1ccccc1` (stereo not given), the compound was called inactive in test [1].

For the compound `COC(=O)[C@@]1(Cc2ccc(F)cc2)[C@H]2c3cc(C(=O)N4CCCC4)n(C[C@H](O)CO)c3C[C@H]2CN1C(=O)c1ccccc1`, in test [1], the call was inactive.

For `CCCC[C@@H]1C[C@H]1C(NS(=O)(=O)c1cccc2cccnc12)c1ccc(-c2ccccc2)cc1` (stereo not given in full), the call in test [1] was inactive.

For `COC(=O)Cn1c(C(=O)N2CCCC2)cc2c1C[C@H]1CN(C(=O)c3ccccc3)[C@@](Cc3ccccc3)(C(=O)OC)[C@@H]21`, in test [1], the call was inactive.

`COC(=O)C1(Cc2ccccc2)C=C2C(=C(c3ccccc3)C(=O)C2C)CN1` (stereo not given): the compound was called inactive in test [1].

In the case of `COC(=O)[C@@]1(Cc2ccc(OC)cc2)[C@H]2c3cc(C(=O)N(C)C)n(Cc4cc(C)n(C)n4)c3C[C@H]2CN1C(=O)c1ccccc1`, the compound was called inactive in test [1].

As to `CC(C)=C1C(=O)C(c2ccccc2)=C2CN3C(=O)N(CCc4ccccc4)C(=O)[C@]3(Cc3ccc(C(F)(F)F)cc3)[C@H]21`, the result in test [1] was inactive.

Take `COCCn1c(C(=O)N2CCCC2)cc2c1C[C@H]1CN(C(=O)c3ccccc3)[C@@](Cc3ccccc3)(C(=O)OC)[C@@H]21`: the compound was classed as inactive in test [1].

Regarding `CCC[C@@H]1C[C@@]1(CCC)C(NP(=O)(c1ccccc1)c1ccccc1)c1ccc(Cl)cc1` (stereo not given in full), the outcome in test [1] was inactive.

With `COC(=O)[C@@H]1C[C@H]1[C@@H](NC(C)=O)c1ccccc1`, the compound was classed as inactive in test [1].

`Cc1ccc(CNC(=O)[C@H]2C[C@@H]2[C@H](NP(=O)(c2ccccc2)c2ccccc2)c2ccccc2)o1`: the compound was classed as inactive in test [1].

Take `COCCn1c(C(=O)N(C)C)cc2c1C[C@H]1CN(C(=O)c3ccccc3)[C@@](Cc3ccc(F)cc3)(C(=O)OC)[C@@H]21`: in test [1], the result was inactive.

For the compound `COc1ccc(CNC(=O)[C@H](C)[C@H]2C[C@]2(C)[C@H](NC(=O)OCc2ccccc2)c2ccccc2)cc1OC`, in test [1], the call was inactive.

On to `CC(C)=C1C(=O)C(c2ccccc2)=C2CN3C(=O)N(CCc4ccccc4)C(=O)[C@]3(C)[C@H]21`, for which the call in test [1] was inactive.

Consider `C[C@@H](C(=O)NCc1ccc(C(F)(F)F)nc1)[C@H]1C[C@]1(C)[C@H](NC(=O)OCc1ccccc1)c1ccccc1`, for which the outcome in test [1] was inactive.

As to `COC(=O)[C@@]1(Cc2ccc(F)cc2)[C@H]2c3cc(C(=O)N4CCCC4)n(CC4CC4)c3C[C@H]2CN1C(=O)c1ccccc1`, the result in test [1] was inactive.

On to `Cc1cc(C(=O)N[C@@H](c2ccccc2)[C@]2(C)C[C@H]2[C@@H](C)C(=O)Nc2ccc3ccccc3c2)no1`, for which the compound was classed as inactive in test [1].

On to `COc1ccc2nc3c(c(-c4ccccc4)c2c1)CCC3`, for which the outcome in test [1] was inactive.

Turning to `COC(=O)[C@@]1(Cc2ccc(F)cc2)[C@H]2c3cc(C(=O)N(C)C)n(Cc4cc(C)n(C)n4)c3C[C@H]2CN1C(=O)c1ccccc1`, in test [1], the compound was classed as inactive.

As to `Cc1ccc(CNC(=O)[C@@H]2C[C@H]2[C@@H](NP(=O)(c2ccccc2)c2ccccc2)c2ccccc2)o1`, the compound was called inactive in test [1].

For `COCCn1c(C(=O)N2CCCC2)cc2c1C[C@H]1CN(C(=O)c3ccccc3)[C@@](Cc3ccc(OC)cc3)(C(=O)OC)[C@@H]21`, in test [1], the compound was classed as inactive.

Consider `COC(=O)[C@@]1(Cc2ccccc2)[C@H]2c3cc(C(=O)N4CCCC4)n(CCO)c3C[C@H]2CN1C(=O)c1ccccc1`, for which, in test [1], the call was inactive.

On to `COC(=O)[C@@]1(Cc2ccc(OC)cc2)[C@H]2c3cc(C(=O)N(C)C)n(Cc4ccc(C)o4)c3C[C@H]2CN1C(=O)c1ccccc1`, for which the compound was classed as inactive in test [1].

For `O=C(NCc1ccccn1)[C@H]1C[C@@H]1[C@H](NP(=O)(c1ccccc1)c1ccccc1)c1ccccc1`, the call in test [1] was inactive.

Consider `CCC/C=C(\CCC)C(NC(=O)c1ccco1)c1ccc(C(=O)OC)cc1` (stereo not given), for which the compound was classed as inactive in test [1].

For the compound `CCCC[C@@H]1C[C@H]1C(NC(=O)c1ccco1)c1ccccc1C(F)(F)F` (stereo not given in full), the outcome in test [1] was inactive.

As to `CCCC[C@@H]1C[C@H]1C(NC(=O)c1ccccc1)c1ccc(C(F)(F)F)cc1` (stereo not given in full), in test [1], the outcome was inactive.

Regarding `C[Si](C)(C)C#Cc1ccccc1NC(=S)Nc1ccccc1`, the outcome in test [1] was inactive.

`Cc1ccc(CNC(=O)[C@H](C)[C@@H]2C[C@@]2(C)[C@@H](NC(=O)OCc2ccccc2)c2ccccc2)o1`: the outcome in test [1] and in test [2] was inactive.

As to `COC(=O)[C@@]1(Cc2ccc(OC)cc2)[C@H]2c3cc(C(=O)N(C)C)n(Cc4ccc(C(F)(F)F)nc4)c3C[C@H]2CN1C(=O)c1ccccc1`, the compound was classed as inactive in test [1] and in test [2].

Consider `C[C@@H](C(=O)NCc1ccccc1)[C@@H]1C[C@@]1(C)[C@@H](NC(=O)OCc1ccccc1)c1ccccc1`, for which the outcome in test [1] and in test [2] was inactive.

Consider `COC(=O)[C@@]1(Cc2ccc(OC)cc2)[C@H]2c3cc(C(=O)N4CCCC4)n(Cc4cc(C)n(C)n4)c3C[C@H]2CN1C(=O)c1ccccc1`, for which the result in test [1] and in test [2] was inactive.

On to `COC(=O)[C@@]1(Cc2ccc(F)cc2)[C@H]2c3cc(C(=O)N(C)C)n(Cc4ccsc4Br)c3C[C@H]2CN1C(=O)c1ccccc1`, for which the call in test [1] and in test [2] was inactive.

On to `COC(=O)[C@@]1(Cc2ccc(OC)cc2)[C@H]2c3cc(C(=O)N4CCCC4)n(CCN4CNCC4=O)c3C[C@H]2CN1C(=O)c1ccccc1`, for which the call in test [1] and in test [2] was inactive.

As to `COC(=O)[C@@]1(Cc2ccccc2)[C@H]2c3cc(C(=O)N(C)C)n(Cc4ccc(S(C)(=O)=O)cc4)c3C[C@H]2CN1C(=O)c1ccccc1`, the result in test [1] and in test [2] was inactive.

With `COC(=O)[C@@]1(Cc2ccccc2)[C@@H]2[C@@H](CC(=O)[C@H]2CC(=O)C(=O)N(C)C)CN1C(=O)c1ccccc1`, the call in test [1] and in test [2] was inactive.

On to `COC(=O)[C@@]1(Cc2ccc(OC)cc2)[C@H]2c3cc(C(=O)N4CCCC4)n(Cc4ccc(O)c(OC)c4)c3C[C@H]2CN1C(=O)c1ccccc1`, for which the outcome in test [1] and in test [2] was inactive.

Take `Cc1ccc(CNC(=O)[C@H](C)[C@H]2C[C@]2(C)[C@H](NC(=O)OCc2ccccc2)c2ccccc2)o1`: the call in test [1] and in test [2] was inactive.

With `COC(=O)[C@@]1(Cc2ccc(F)cc2)[C@H]2c3cc(C(=O)N(C)C)n(Cc4ccccn4)c3C[C@H]2CN1C(=O)c1ccccc1`, the compound was classed as inactive in test [1] and in test [2].

As for `O=C(NCc1cccc2ccccc12)[C@H]1C[C@@H]1[C@H](NP(=O)(c1ccccc1)c1ccccc1)c1ccccc1`, the call in test [1] and in test [2] was inactive.

With `COC(=O)Cn1c(C(=O)N(C)C)cc2c1C[C@H]1CN(C(=O)c3ccccc3)[C@@](Cc3ccc(OC)cc3)(C(=O)OC)[C@@H]21`, the compound was called inactive in test [1] and in test [2].

Regarding `Cc1cc(CNC(=O)[C@H](C)[C@H]2C[C@]2(C)[C@H](NC(=O)OCc2ccccc2)c2ccccc2)nn1C`, the call in test [1] and in test [2] was inactive.

Regarding `COC(=O)[C@@]1(Cc2ccc(OC)cc2)[C@H]2c3cc(C(=O)N(C)C)n(CCc4ccc(O)c(OC)c4)c3C[C@H]2CN1C(=O)c1ccccc1`, the outcome in test [1] and in test [2] was inactive.

As to `COc1ccc(CNC(=O)[C@H]2C[C@@H]2[C@H](NP(=O)(c2ccccc2)c2ccccc2)c2ccccc2)cc1OC`, the compound was called inactive in test [1] and in test [2].

In the case of `COC(=O)[C@@]1(Cc2ccc(OC)cc2)[C@H]2c3cc(C(=O)N4CCCC4)n(CCO)c3C[C@H]2CN1C(=O)c1ccccc1`, the compound was classed as inactive in test [1] and in test [2].

`COC(=O)[C@H]1C[C@@H]1[C@H](NS(=O)(=O)c1ccccc1)c1ccccc1`: the compound was classed as inactive in test [1] and in test [2].

As to `COC(=O)Cn1c(C(=O)N(C)C)cc2c1C[C@H]1CN(C(=O)c3ccccc3)[C@@](Cc3ccc(F)cc3)(C(=O)OC)[C@@H]21`, the compound was classed as inactive in test [1] and in test [2].

As for `COC(=O)[C@@]1(Cc2ccc(OC)cc2)[C@H]2c3cc(C(=O)N(C)C)n(Cc4ccc(OC(F)(F)F)cc4)c3C[C@H]2CN1C(=O)c1ccccc1`, the call in test [1] and in test [2] was inactive.

`COC(=O)C1(CC(C)C)C=C2C(=C(C)C(=O)C2C)CN1` (stereo not given): the outcome in test [1] and in test [2] was inactive.

With `COC(=O)[C@@]1(Cc2ccc(OC)cc2)[C@H]2c3cc(C(=O)N4CCCC4)n(Cc4ccc(S(C)(=O)=O)cc4)c3C[C@H]2CN1C(=O)c1ccccc1`, the result in test [1] and in test [2] was inactive.

For `CS(=O)(=O)c1ccc(CNC(=O)[C@@H]2C[C@H]2[C@@H](NP(=O)(c2ccccc2)c2ccccc2)c2ccccc2)cc1`, the call in test [1] and in test [2] was inactive.

Consider `C[C@@H](C(=O)Nc1ccc2ccccc2c1)[C@H]1C[C@]1(C)[C@H](NS(=O)(=O)c1ccccc1)c1ccccc1`, for which the result in test [1] and in test [2] was inactive.

For `COC(=O)[C@@]1(Cc2ccccc2)[C@H]2c3cc(C(=O)N4CCCC4)n(CCSCCO)c3C[C@H]2CN1C(=O)c1ccccc1`, the compound was classed as inactive in test [1] and in test [2].

Regarding `CCc1c2c(nc3ccccc13)OC(C)C2` (stereo not given), the compound was called inactive in test [1] and in test [2].

On to `COc1ccc(NC(=O)CCCCC#Cc2ccccc2)cc1`, for which the compound was called inactive in test [1] and in test [2].

Turning to `COC(=O)[C@@]1(Cc2ccc(OC)cc2)[C@H]2c3cc(C(=O)N(C)C)n(C[C@H](O)CO)c3C[C@H]2CN1C(=O)c1ccccc1`, the compound was called inactive in test [1] and in test [2].

Consider `COC(=O)[C@@]1(Cc2ccc(F)cc2)[C@H]2c3cc(C(=O)N(C)C)n(Cc4ccc(S(C)(=O)=O)cc4)c3C[C@H]2CN1C(=O)c1ccccc1`, for which the result in test [1] and in test [2] was inactive.

With `C[C@@]1(C(NS(=O)(=O)c2cccc3cccnc23)c2ccc(-c3ccccc3)cc2)C[C@H]1C1CCCCC1` (stereo not given in full), the outcome in test [1] and in test [2] was inactive.
